Data as given in PubChem BioAssay AID1053124 (Broad Institute, 2014).
Entries with a potency or affinity are not part of this list. The source made the active and inactive calls.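 Rule for the calls: active = cell killing whose fitted half-effect concentration is at most twice the top valid dose tested; inconclusive = flat curve with 30 to 70% killing, or a poor fit; inactive = effect in the rising direction, plus the rest.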

Assay: A549 cell cytotoxicity, dose response, cytotoxicity control, ATP luminescence, cherry-pick, set 2 (AID 1053124)
Conditions: A549 viability, ATP luminescence (CellTiter-Glo), 72 h; series mostly up to 26 µM

SMILES | outcome
CCCn1c(=N)c(S(=O)(=O)c2ccccc2)cc2c(=O)n3ccccc3nc21 | inactive
COc1ccc(C2C3=C(CCCC3=O)N(CC(=O)O)C3=C2C(=O)CCC3)cc1 | inactive
CCOc1ccc(NC(=O)CN(C)C(=O)CCCNC(=O)c2ccc(Cl)cc2)cc1OCC | inactive
COc1ccccc1NS(=O)(=O)c1cc(NC(=O)CCNC(C)=O)ccc1C | inactive
S=c1[nH]c2ccc(Cc3ccc4[nH]c(=S)[nH]c4c3)cc2[nH]1 | inactive
Cc1ccc(S(=O)(=O)CCC(=O)OCC(=O)Nc2cccc(S(=O)(=O)N3CCCCC3)c2)cc1 | inactive
Nc1ccc2nc(-c3ccccc3)cnc2c1 | inactive
CCOc1ccc2nc(NCCCNC(=O)c3cc(OC)c(OC)c(OC)c3)c(C#N)cc2c1 | inactive
Cc1nc(CCNC(=O)Cc2ccc(Cl)cc2)cs1 | inactive
COc1ccc(CCN=C(N)NS(=O)(=O)c2ccc(F)cc2)cc1 | inactive
COc1ccccc1N1CCN(C2CCC(C)CC2)CC1 (stereo not given) | inactive
COc1ccc(CCNC(=O)CSc2cn(Cc3cccc(C)c3)c3ccccc23)cc1OC | inactive
N#Cc1c(NCCCO)nc(NCc2ccccc2)c2c1CCN(Cc1ccccc1)C2 | inactive
O=[N+]([O-])c1cccc(-c2n[nH]c(=S)n2-c2ccc(Br)cc2)c1 | inactive
CCOC(=O)C(NC(=O)c1ccccc1)(OCC1(CC)COC1)C(F)(F)F (stereo not given) | inactive
CCCOc1ccccc1/C=C1\SC(N)=NC1=O | inactive
N#Cc1c2ccc(O)cc2n2ccccc12 | inactive
CSc1ccc(Cn2c(C)c(C(=O)NCc3cccc(Cl)c3)sc2=O)cc1 | inactive
O=C(Cc1csc(-c2ccccc2)n1)NCc1ccccc1F | inactive
C#CCOc1ccc(C2C(C#N)=C(N)Oc3cc(O)ccc32)cc1 (stereo not given) | inactive

SMILES | outcome
CC(C)C(=O)Nc1sc2c(c1C(N)=O)CCN(Cc1ccccc1)C2 | inactive
N=c1c(C(=O)NCC2CCCO2)cc2c(=O)n3ccccc3nc2n1Cc1ccc(Cl)cc1 (stereo not given) | inactive
NC(=O)c1cc([N+](=O)[O-])ccc1NCc1cccnc1 | inactive
CC(=O)c1cc2c(ccc3ccccc32)oc1=O | inactive
S=C(NCC1CCCO1)N1CCN(Cc2ccccc2Cl)CC1 (stereo not given) | inactive
O=c1oc2cc(O)ccc2cc1S(=O)(=O)c1ccccc1 | inactive
CC1CCN(S(=O)(=O)N2CCC(C(=O)NC3CCCC3)CC2)CC1 | inactive
Cc1cc(-n2c(=O)c(C#N)cc3c(=O)n4ccccc4nc32)no1 | inactive
O=C(c1cccc(Cl)c1)N1CCC(=O)N(C(COCc2ccccc2)Cc2ccccc2)CC1 (stereo not given) | inactive
CCOc1ccc(C(=O)c2cc3ccc(O)cc3oc2=O)cc1 | inactive
Cc1cc(-c2ccccc2)c2ccc(NC(=O)C(C)(C)C)nc2n1 | inactive
COc1ccc(C(=O)Oc2cc(N)n(S(=O)(=O)c3ccccc3)n2)cc1 | inactive
Nc1ccc(C#Cc2ccc3c(=O)c4ccccc4oc3c2)cc1 | inactive
Cn1nc(-c2ccc(Cl)cc2)c2cc(C(=O)N3CCN(c4ccccc4)CC3)sc21 | inactive
COCCNC(=S)N/N=C/c1ccc(-c2ccc([N+](=O)[O-])cc2)o1 | inactive
Cc1ccc2nc3c(cc(C(=O)NCc4ccccc4)c(=N)n3CCCn3ccnc3)c(=O)n2c1 | inactive
C=CCn1c(=N)c(C#N)cc2c(=O)n3ccccc3nc21 | inactive
Cc1ccc(-n2nnnc2CNC(=O)C(=O)c2c[nH]c3ccccc23)cc1C | inactive
CN1c2ccc(Cl)cc2C(=O)NC1C1CC=CCC1 (stereo not given) | inactive
CCc1cccc(OC2OC(CO)C(O)C(O)C2NC(C)=O)c1 (stereo not given) | inactive
